Bioassay records (PubChem)
An excerpt weighted towards active compounds, which were near 4.3% of everything screened.
ADAM17 inh: ADAM17 inhibition, QFRET primary screen; P78536; recombinant ADAM17, EDANS/DABCYL FRET peptide cleavage; inhibition, % at 6.95 µM; hit rate 0.83% among 370,000;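 active means inhibition above the mean of compounds lying between control limits plus 3 SD, set per campaign, cut at about 8.5% in these data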;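 further: 0% = DMSO-only wells as the low control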
Target sequence (P78536 215-824 limits assumed): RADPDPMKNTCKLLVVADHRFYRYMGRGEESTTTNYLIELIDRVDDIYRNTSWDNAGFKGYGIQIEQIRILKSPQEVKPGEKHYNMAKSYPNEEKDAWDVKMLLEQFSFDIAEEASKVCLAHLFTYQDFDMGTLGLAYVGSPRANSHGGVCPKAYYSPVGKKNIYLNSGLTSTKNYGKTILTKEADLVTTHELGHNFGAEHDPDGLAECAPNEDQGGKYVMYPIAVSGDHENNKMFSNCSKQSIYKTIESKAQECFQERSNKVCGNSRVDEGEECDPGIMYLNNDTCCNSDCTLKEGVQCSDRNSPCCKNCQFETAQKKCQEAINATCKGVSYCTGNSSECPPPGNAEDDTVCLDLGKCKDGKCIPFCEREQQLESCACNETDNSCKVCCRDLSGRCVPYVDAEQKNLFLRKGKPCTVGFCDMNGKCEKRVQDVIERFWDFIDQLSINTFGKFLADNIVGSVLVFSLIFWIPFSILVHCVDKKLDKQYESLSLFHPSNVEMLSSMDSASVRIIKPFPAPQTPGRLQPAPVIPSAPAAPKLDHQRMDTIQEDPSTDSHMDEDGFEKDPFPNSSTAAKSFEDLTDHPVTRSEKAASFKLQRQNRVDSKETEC
sPLA2-III inh: Blocks human group III sPLA2 activity. Q9NZ20. hit rate 0.56% among 370,000. QFRET BODIPY PC-A2 liposome hydrolysis, fluorescence. inhibition, % at 12.2 µM;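 active means inhibition above mean plus 3 SD of compounds lying within the high and low control bounds, cut at about 19% in these data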;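 further: 0% = median of test compound wells and 100% = no enzyme DMSO wells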
ADAM10 inh: ADAM10 inhibition, QFRET primary screen | inhibition, % at 7 µM | AID 720582 | O14672 | recombinant ADAM10, EDANS/DABCYL FRET peptide cleavage, 3 h | hit rate 0.62% among 370,000;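 active means inhibition above a per-campaign cutoff equal to the mean of compounds falling between control-based bounds plus 3 SD, cut at about 20% in these data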;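 further: 0% = DMSO wells while the 100% control is not disclosed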
NR3A LBD binder: modulators (binders) of human NR3A ligand-binding domain; NR3A LBD differential scanning fluorimetry, Tm shift; 0% = protein alone, 100% = glycine-bound protein; hit rate 2.5% among 340,000; Tm shift relative to glycine control, % at 25 µM;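 active means melting temperature shift of at least 10% of the positive control shift, at one fixed dose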
FAS-TE inh: blocks the thioesterase domain of human fatty acid synthase. P49327. recombinant FAS-TE, OMFH fluorogenic substrate, fluorescence endpoint. inhibition, % at 15 µM. hit rate 0.67% among 360,000. AID 602261;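 active means compounds whose normalised, plate-corrected inhibition of enzyme fluorescence in the single-dose primary screen is 50% or more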;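 further: 0% = DMSO with enzyme and 100% = substrate without enzyme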
FAS-TE inh conf: confirmation of human fatty acid synthase thioesterase inhibitors | recombinant FAS-TE, OMFH fluorogenic substrate, fluorescence | inhibition, % at 15 µM | AID 624325 | shares compounds with FAS-TE inh | hit rate 45% among 2,300;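 active means compounds inhibiting the enzyme by at least 50% at 15 µM in any one of the replicates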;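 further: 0% = enzyme with DMSO only and 100% = wells lacking enzyme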
The depositor's hits bear a star; i = inactive; x = no result given.

SMILES	ADAM17 inh	sPLA2-III inh	ADAM10 inh	NR3A LBD binder	FAS-TE inh	others
O=C(NNc1ccc([N+](=O)[O-])cc1)C12CC3CC(CC(C3)C1)C2	0.6	2.1	4.3	-1.6	51.6*	FAS-TE inh conf=45.1
Cc1nc2scc(-c3ccccc3)c2c(=O)o1	-5.5	3.1	-8.4	-0.3	50.6*	FAS-TE inh conf=73.1*
CC(C)C[C@@]12C(=O)N(c3cccc(Br)c3)C(=O)N1[C@H](c1ccc(Cl)cc1)[C@@H]1C(=O)N(C3CCCCC3)C(=O)[C@@H]12	-0.7	5.3	-0.3	-1.1	91.8*	FAS-TE inh conf=18.7
CN(Cc1ccccc1)S(=O)(=O)c1cccc(C(=O)OCc2cccc(C(F)(F)F)c2)c1	-1.9	2.4	3.8	x	x
N#Cc1c(NC(=O)CCN2C(=O)c3ccccc3C2=O)oc(-c2ccccc2)c1-c1ccccc1	-7.1	-5.4	-5.8	-1.6	-0.3
O=C(Nc1nc(-c2ccccc2)c(-c2ccccc2)s1)c1ccc(S(=O)(=O)N2CCCC2)cc1	-1.5	4.7	10.8	2.0	67.2*	FAS-TE inh conf=15.0
O=C(NCc1csc2ccc(Cl)cc12)Nc1cccc2ccccc12	-4.1	-24.4	-6.7	2.2	8.2
COc1cc(/C=C2/SC(=S)N(c3ccccc3)C2=O)ccc1Oc1nc(N2CCOCC2)nc(N2CCOCC2)n1	2.4	5.3	3.0	-1.0	62.9*	FAS-TE inh conf=-3.3
O=C(NC1CCCCN(Cc2ccc(OC(F)(F)F)cc2)C1=O)c1ccc2ccccc2c1 (configuration not stated)	4.6	-9.0	7.8	x	x
Cc1csc2c(=O)sc(NC(=O)c3ccc(F)cc3Cl)nc12	-2.9	2.3	11.2	-4.1	84.0*	FAS-TE inh conf=4.0
Cc1nn(-c2ccc([N+](=O)[O-])cc2)c2c1C(c1ccc(OC(F)F)cc1)N1C(=N2)C(=O)Nc2ccccc21 (configuration not stated)	0.5	0.4	1.0	4.0	85.8*	FAS-TE inh conf=14.9
O=C(NCc1ccccc1)N1CCC(c2nc3ccc(Cl)cc3[nH]2)CC1	0.7	1.4	3.7	x	x
O=C(CSc1nc2ccccc2n1S(=O)(=O)c1cccc([N+](=O)[O-])c1)NCCc1ccccc1	-1.8	5.1	4.5	-3.5	76.1*	FAS-TE inh conf=69.1*
O=[N+]([O-])c1ccc2ncnc(N3CCN(Cc4ccc5c(c4)OCO5)CC3)c2c1	3.1	-0.6	-4.9	-0.5	81.7*	FAS-TE inh conf=86.6*
Cc1cn(-c2cc(C(=O)Nc3ccc(C)c(NC(=O)C(=O)c4c[nH]c5ccccc45)c3)cc(C(F)(F)F)c2)cn1	-2.1	-0.7	-2.0	12.3*	5.1
O=C1[C@H]2[C@@H](c3ccc(F)cc3)N3C(=O)N(c4cccc(F)c4)C(=O)[C@@]3(Cc3ccc(Cl)cc3)[C@H]2C(=O)N1C1CCCCC1	-2.5	2.6	-2.4	9.6	71.2*	FAS-TE inh conf=28.4
O=C(NC(=S)Nc1nc(-c2ccccc2)cs1)c1ccco1	2.5	7.2	1.7	15.7*	5.0
Cc1ccc(-n2c(SCC(=O)N/N=C/C=C\c3ccco3)nnc2-c2ccccc2)cc1	3.3	-14.3	5.4	x	x
COC(=O)C[C@H]1CC[C@@H]2[C@@H](COc3ccc(NS(=O)(=O)c4ccccc4Cl)cc3C(=O)N2C)O1	0.2	-1.5	-0.5	x	x
CC(C)(C)SCCNC(=O)c1ccc(Cl)c([N+](=O)[O-])c1	-2.6	7.1	0.1	1.5	53.1*	FAS-TE inh conf=68.3*
Cc1ccnc(NC(=O)CCC2COc3ccccc3O2)c1 (configuration not stated)	-4.7	0.4	2.0	0.5	1.6
Cc1ccccc1CN1CCCCC(NC(=O)c2ccc(N(C)C)cc2)C1=O (configuration not stated)	-1.9	2.6	-0.4	x	x
CN1C2=N[C@H](c3cccc(C(F)(F)F)c3)CC(=O)N2/C(=C\c2ccccc2)[C@H]1c1ccccc1	-1.7	-4.0	-1.4	x	x
C=CCNC(=S)N/N=C/c1ccc(C)c([N+](=O)[O-])c1	2.2	11.3	4.1	1.0	8.9
O=C(Nc1ncc2c(n1)-c1ccccc1OC2)c1cccc([N+](=O)[O-])c1	-17.9	0.9	-49.8	0.9	54.7*	FAS-TE inh conf=64.2*
SMILES	ADAM17 inh	sPLA2-III inh	ADAM10 inh	NR3A LBD binder	FAS-TE inh	others
CN1[C@H](Cc2ccccc2)COc2cccc(F)c2S1(=O)=O	-2.9	-4.2	-4.1	x	x
CCCCn1c(=NC(=O)c2ccc3c(c2)OCO3)c(C#N)cc2c(=O)n3cccc(C)c3nc21	-144.7	-1.2	-461.9	-18.3	48.6
CCCCc1ccc(C2C3=C(CC(C)(C)CC3=O)NC3=C2C(=O)c2ccccc23)cc1 (configuration not stated)	-3.3	8.2	-5.6	4.1	63.4*	FAS-TE inh conf=11.1
O=C(c1ccoc1)N1CCN(c2cc(-c3ccco3)nc3cc(-c4ccco4)nn23)CC1	-364.7	0.4	i	x	x
COc1cc2c(c(OC)c1)[C@H](/C=C/c1ccccc1)[C@@H]([C@H](O)CO)OC2	-0.5	-2.6	-2.7	x	x
COc1cc2nc(Nc3ccc(C)c(Cl)c3)nc(N)c2cc1OC	-23.8	-11.9	-42.0	27.6*	2.4
COc1cc(NC(=O)CN2CCN(c3ccccc3F)CC2)c(C)cc1[N+](=O)[O-]	-7.7	5.6	-4.2	14.8*	-4.2
O=C(NCc1ccccc1)OCCN1C(=O)CCC12CCC(c1ccc(Cl)cc1)CC2 (configuration not stated)	2.6	-13.5	10.5	x	x
N#Cc1c(-c2cccs2)nc(SCc2ccc(Cl)cc2)[nH]c1=O	-3.1	-174.8	8.6	-10.5	65.5*	FAS-TE inh conf=78.8*
CC1CCc2nc(NC(=O)CN3CCN(c4ccc(F)cc4)CC3)sc2C1 (configuration not stated)	6.0	-10.8	12.7	-13.2	85.1*	FAS-TE inh conf=78.5*
COC(=O)C1CCN(C(=O)CN2CCC(C(=O)c3ccc(C)cc3)CC2)CC1	-4.4	3.2	-12.1	x	x
Cc1ccc(NC(=O)c2ccc(S(=O)(=O)N3CC(C)CC(C)C3)cc2)cc1S(=O)(=O)N1CCOCC1 (configuration not stated)	1.9	-6.9	-8.2	-0.2	50.1*	FAS-TE inh conf=7.4
COCOc1ccc(/C=C/C(=O)c2c(OCOC)cc(OCOC)c(CC=C(C)C)c2O)cc1OCOC	x	x	x	-6.3	2.5
CN1CCN(c2nc3ccccn3c(=O)c2/C=C(\C#N)S(=O)(=O)c2ccccc2)CC1	-23.6	-6.8	-56.2	-0.7	3.3
CCCCOc1ccc(S(=O)(=O)N2CCN(c3ccc(N4CCN(CC)CC4)nn3)CC2)cc1	-19.9	-7.6	-78.0	1.2	59.8*	FAS-TE inh conf=29.2
CC(NC(=O)CC(c1ccccc1)c1cc(Cl)ccc1O)c1ccccc1 (configuration not stated)	5.8	-26.9	7.5	-13.3	50.3*	FAS-TE inh conf=48.1
Cc1c(C(=O)N2CCc3ccccc3C2)oc2ccc(S(=O)(=O)N3CC(C)CC(C)C3)cc12 (configuration not stated)	6.9	5.0	12.6	-1.0	52.5*	FAS-TE inh conf=4.2
N#Cc1c(/N=C/c2ccc(-c3ccc(C(=O)O)c(Cl)c3)o2)sc2c1CCCC2	-19.7	15.9	-79.6	0.5	50.2*	FAS-TE inh conf=41.5
COc1ccc(C)cc1NC(=O)c1ccc(NS(=O)(=O)c2cccc3cccnc23)cc1	7.8	-37.6	18.2	-2.1	28.6
